Test results as given in PubChem BioAssay (NCI).
“And” between values parts separate entries of the source, which are not always exact repeats. Equal values may be shown once. Compounds without any hit were thinned out: in the full panel of roughly 83,000, 20% have a hit.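 Method: cells in 96-well plates; compound added at one concentration; 48 h incubation; percent growth measured; values under 10 scored active.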 Some structures have more than one record in an assay (separate samples or runs), and their calls can disagree. The source made the active and inactive calls.

Assays:
Test in all cases: NCI-60 one-dose screen, 48 h (100 = growth as untreated, 0 = no growth, -100 = all killed)
Conditions in all cases: 10 µM unless noted
NCI-H23 lung = system: NCI-H23 lung
NCI-H226 lung = system: NCI-H226 lung
NCI-H322M lung = system: NCI-H322M lung
HOP-62 NSCLC = system: HOP-62 NSCLC
NCI-H460 lung = system: NCI-H460 lung
HOP-92 NSCLC = system: HOP-92 NSCLC
NCI-H522 lung = system: NCI-H522 lung
A549/ATCC NSCLC = system: A549/ATCC NSCLC
786-0 renal = system: 786-0 renal
COLO 205 colon = system: COLO 205 colon

Structure (SMILES) | growth (NCI-H23 lung) | growth (NCI-H226 lung) | growth (NCI-H322M lung) | growth (HOP-62 NSCLC) | growth (NCI-H460 lung) | growth (HOP-92 NSCLC) | growth (NCI-H522 lung) | growth (A549/ATCC NSCLC) | growth (786-0 renal) | growth (COLO 205 colon)
CNC(=O)c1ccc(C)c(-n2c(C)cc(OCc3ccc(F)cc3F)c(Br)c2=O)c1 | 66% (inactive) and 74.1% (inactive) | 67.2% (inactive) and 64.6% (inactive) | 86.3% (inactive) and 92.8% (inactive) | 69.8% (inactive) and 89% (inactive) | 80.3% (inactive) and 97.2% (inactive) | 64.3% (inactive) and 90.9% (inactive) | 52.3% (inactive) and 47.1% (inactive) | 63.4% (inactive) and 63.2% (inactive) | 85.9% (inactive) and 84.2% (inactive) | 61% (inactive) and 91.8% (inactive)
CO/N=C/C=C\C(=O)N/C=C/C[C@H]1/C=C/[C@H](O)/C=C\C=C\c2cccc(O)c2C(=O)O1 | 61.4% (inactive) and 54.8% (inactive) | -81.9% (active) and -73.8% (active) | 42.8% (inactive) and 51.7% (inactive) | 19.5% (inactive) and 17.4% (inactive) | 16.9% (inactive) and 8.82% (active) | 23.9% (inactive) and -9.99% (active) | 28.1% (inactive) and 15% (inactive) | 18.1% (inactive) and 12% (inactive) | 24.2% (inactive) and 18.7% (inactive) | 15.2% (inactive) and 14.3% (inactive)
CC1=NN(c2ccccc2)C(=O)C1C(=O)c1ccccc1 (stereo not given) | 98.2% (inactive) | 92.6% (inactive) | 110% (inactive) | 111% (inactive) | 108% (inactive) | 78.4% (inactive) | 98.5% (inactive) | 91.5% (inactive) | 101% (inactive) | 106% (inactive)
O=C(O)C1C2C=CC(C2)C1C(=O)O (stereo not given) | 104% (inactive) and 30.6% (inactive) and 111% (inactive) | 105% (inactive) and 38.6% (inactive) and 91.2% (inactive) | 99.3% (inactive) and 38.9% (inactive) and 104% (inactive) | 114% (inactive) and 30.1% (inactive) and 92.8% (inactive) | 104% (inactive) and 13.9% (inactive) and 105% (inactive) | 98.6% (inactive) and 98.2% (inactive) | 87.1% (inactive) and 102% (inactive) | 93.5% (inactive) and 13.4% (inactive) and 97.7% (inactive) | 105% (inactive) and 28.3% (inactive) and 104% (inactive) | 115% (inactive) and 46.9% (inactive) and 118% (inactive)
Nc1cc(-c2cccc(OC(F)(F)F)c2)nc2ccc(N3CCCC3)cc12 | 43.5% (inactive) and 40.1% (inactive) and 38.5% (inactive) | 40.2% (inactive) and 48.3% (inactive) and 33.8% (inactive) | 49.5% (inactive) and 51.3% (inactive) and 39% (inactive) | 57.1% (inactive) and 66.1% (inactive) and 15.6% (inactive) | 7.01% (active) and 7.24% (active) and 3.29% (active) | -0.264% (active) and 3.71% (active) and -3.62% (active) | -13.4% (active) and 4.49% (active) and -38.1% (active) | 15.1% (inactive) and 18.4% (inactive) and 13.8% (inactive) | 9.51% (active) and 22.1% (inactive) and 16.1% (inactive) | -58.4% (active) and -35.8% (active) and -80.6% (active)
CN1C(=O)C(N=Nc2ccc([N+](=O)[O-])cc2)SC1=S (stereo not given) | 64.1% (inactive) and 43.7% (inactive) | 80.9% (inactive) and 70.3% (inactive) | 62.2% (inactive) and 71.8% (inactive) | 41.1% (inactive) and 53.7% (inactive) | 37.7% (inactive) and 45.3% (inactive) | 61.2% (inactive) and 62.9% (inactive) | 52.9% (inactive) and 68.1% (inactive) | 71% (inactive) and 76.3% (inactive) | 70.2% (inactive) and 75.1% (inactive) | 67% (inactive) and 74.4% (inactive)
CCN(CC)CCCC(C)Nc1ccnc2cc(Oc3ccccc3)ccc12 (stereo not given) | 90.1% (inactive) and 78.7% (inactive) | 99.7% (inactive) and 112% (inactive) | 84.7% (inactive) and 105% (inactive) | 68.9% (inactive) and 83.2% (inactive) | 69.7% (inactive) and 96.5% (inactive) | -6.39% (active) and 60.3% (inactive) | 55.9% (inactive) | 58.7% (inactive) and 86.6% (inactive) | 64.3% (inactive) and 84.6% (inactive) | 47.6% (inactive) and 60.2% (inactive)
CN(C)c1ccc2nc3ccc(N)cc3[n+](-c3ccccc3)c2c1 | 10.4% (inactive) and 20.6% (inactive) | 54.7% (inactive) and 72.4% (inactive) | 66.1% (inactive) and 40.3% (inactive) | 12.6% (inactive) and 42.7% (inactive) | 9.65% (active) and 9.63% (active) | -3.42% (active) and 38.1% (inactive) | 14.1% (inactive) | 62.1% (inactive) and -27.6% (active) | 56.3% (inactive) and 38.7% (inactive) | -62.8% (active) and -12.6% (active)
CC1(C)[C@@H](OC(=O)CCC(=O)O)CC[C@]2(C)[C@H]3C(=O)C=C4[C@@H]5C[C@@](C)(C(=O)O)CC[C@]5(C)CC[C@@]4(C)[C@]3(C)CC[C@@H]12 | 105% (inactive) and -34.8% (active) | 104% (inactive) and -75.4% (active) | 107% (inactive) and -54.4% (active) | 103% (inactive) and -54.9% (active) | 103% (inactive) and -35.3% (active) | 121% (inactive) and -74.4% (active) | 86.5% (inactive) and -40.5% (active) | 107% (inactive) and -28.4% (active) | 98.4% (inactive) and -66.9% (active) | 113% (inactive) and -3.87% (active)
OC(CSc1ccccc1)CN1CCN(c2cccc(Cl)c2)CC1 (stereo not given) | 104% (inactive) and 96.6% (inactive) | 91.4% (inactive) and 89.5% (inactive) | 108% (inactive) and 102% (inactive) | 107% (inactive) and 102% (inactive) | 114% (inactive) and 109% (inactive) | 82% (inactive) and 83.2% (inactive) | 104% (inactive) and 83.7% (inactive) | 101% (inactive) and 98.4% (inactive) | 94.8% (inactive) and 105% (inactive) | 105% (inactive) and 99.9% (inactive)
NC(=O)c1ccccc1OCC(O)CO (stereo not given) | 110% (inactive) | 95.8% (inactive) | 110% (inactive) | 101% (inactive) | 103% (inactive) | 117% (inactive) | 98.4% (inactive) | 98.1% (inactive) | 103% (inactive) | 114% (inactive)
COc1ccccc1C(C)=O | 94% (inactive) and 109% (inactive) | 95.2% (inactive) and 107% (inactive) | 97.5% (inactive) and 103% (inactive) | 107% (inactive) and 102% (inactive) | 99.8% (inactive) and 109% (inactive) | 70.5% (inactive) | 113% (inactive) | 107% (inactive) and 96.9% (inactive) | 110% (inactive) and 96.6% (inactive) | 105% (inactive)
Cc1cc(C)c(N)c(Br)c1 | 101% (inactive) and 83.8% (inactive) | 106% (inactive) | 130% (inactive) and 105% (inactive) | 92.6% (inactive) and 165% (inactive) | 114% (inactive) and 101% (inactive) | 82.2% (inactive) | 95.2% (inactive) and 87.9% (inactive) | 104% (inactive) and 106% (inactive) | 102% (inactive) and 93.6% (inactive) | 102% (inactive) and 105% (inactive)
Clc1ccc(NC(Nc2ccc(Cl)cc2)C(Cl)(Cl)Cl)cc1 | 78.1% (inactive) and 96.5% (inactive) | 107% (inactive) and 96.8% (inactive) | 81.4% (inactive) and 104% (inactive) | 61.3% (inactive) and 86.3% (inactive) | 93.9% (inactive) and 105% (inactive) | 105% (inactive) | 71.2% (inactive) and 72.1% (inactive) | 80.9% (inactive) and 92.3% (inactive) | 68.5% (inactive) and 93.6% (inactive) | 129% (inactive) and 101% (inactive)
COc1ccc(CCN(C)CCCC(C#N)(c2ccc(OC)c(OC)c2)C(C)C)cc1OC (stereo not given) | 86.9% (inactive) and 106% (inactive) and 86.1% (inactive) | 113% (inactive) and 102% (inactive) and 101% (inactive) | 96.4% (inactive) and 91.3% (inactive) | 90.8% (inactive) and 86.4% (inactive) | 95.5% (inactive) and 111% (inactive) and 102% (inactive) | 81.2% (inactive) | 98.8% (inactive) and 91.6% (inactive) | 87.5% (inactive) and 104% (inactive) and 101% (inactive) | 93.7% (inactive) and 88.8% (inactive) and 107% (inactive) | 100% (inactive) and 109% (inactive) and 101% (inactive)
